We go through 19 compounds from PubChem BioAssay (NCATS).

For assay [1], the target named is Catechol O-methyltransferase (Homo sapiens) (UniProt P21964). The experiment in a line: Confirmatory Screen for Target Class Profiling of Small Molecule Inhibitors of Methyltransferases (AID 1745852; calls by dose curve; further: potency means the concentration at half of the fitted maximal effect; on activity change, negative = inhibition: on the % scale 0 is the no-effect control and ±100 the full control effect). As to conditions: MTase-Glo luminescence, SAH detection, recombinant enzyme; measured here: COMT max response; stronger effect = lower value.
For assay [2], the target named is Guanidinoacetate N-methyltransferase (Homo sapiens) (UniProt Q14353). Described as above. As to conditions: MTase-Glo luminescence, SAH detection, recombinant enzyme; activity change, negative = inhibition: at 57.3 µM (top of the series) unless noted; series mostly up to 57.3 µM.
Assay [3] deals with Nicotinamide N-methyltransferase (Homo sapiens) (UniProt P40261). Described as above. As to conditions: MTase-Glo luminescence, SAH detection, recombinant enzyme; measured here: NNMT max response; stronger effect = lower value.
The target of assay [4] is Phenylethanolamine N-methyltransferase (Homo sapiens) (UniProt P11086). Described as above. As to conditions: MTase-Glo luminescence, SAH detection, recombinant enzyme; measured here: PNMT max response; stronger effect = lower value.
The target in assay [5] is Glutathione peroxidase 1 (Homo sapiens) (UniProt P07203). Nature of the assay: Primary qHTS Assay for Inhibitors of Recombinant Selenoprotein Glutathione Peroxidase 1 (GPX1) (AID 1845191). Further: nearly all actives have a fitted effect of over 65% in size. As to conditions: recombinant GPX1, GR-coupled NADPH fluorescence, 15 min; series mostly up to 48.8 µM. Summed up:
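GPX1 10 nM, GR 100 nM, GSH 1 mM, NADPH 0.5 mM, CHP 0.5 mM (final). 30-min cpd preincubation, RT. Ex340/Em450 read t=0, t=15 min.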
(In qHTS, concentration-response curves come from the screen itself.)

Assay [6] has as its target Phospholipid hydroperoxide glutathione peroxidase GPX4 (Homo sapiens) (UniProt P36969). Nature of the assay: Primary qHTS Assay for Inhibitors of Recombinant Selenoprotein Glutathione Peroxidase 4 (GPX4) (AID 1845192). Further: nearly all actives have a fitted effect of over 65% in size. On activity change, negative = inhibition: on the % scale 0 is the no-effect control and ±100 the full control effect. As to conditions: recombinant GPX4, GR-coupled NADPH fluorescence, 15 min; series mostly up to 50 µM. Summed up: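 qHTS, GR-coupled: GPX4 200 nM + cpd 30 min RT → GSH 1 mM, NADPH 0.5 mM, GR 100 nM → CHP 0.5 mM start; fluor 340/450 at t0 and t15 min; no-enzyme wells as control.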

Assay [7] has as its target Luciferin 4-monooxygenase (Photinus pyralis) (UniProt P08659). The experiment in a line: Primary firefly luciferase (FLuc) qHTS assay for identification of artifact compounds. (AID 1845220). Further: nearly all actives have a fitted effect of over 60% in size. Further: potency means the concentration at half of the fitted maximal effect.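 On activity change, negative = inhibition: plate controls were DMSO vehicle for no effect and no enzyme for full effect.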 As to conditions: purified firefly luciferase, luminescence, 5 min; series mostly up to 54.1 µM. Summed up: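 qHTS, 15 min compound preincubation with substrate (10 uM luciferin, 10 uM ATP) at RT, then 10 nM FLuc; 5 min; luminescence; % inhibition vs no-enzyme/DMSO controls, 4-parameter Hill fit.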

Assay [8] in a line: Primary fluorescence-based thiol-reactive (MSTI) qHTS assay for identification of artifact compounds. (AID 1845221). Further: nearly all actives have a fitted effect of over 65% in size. Further: potency means the concentration at half of the fitted maximal effect. As to conditions: MSTI thiol-reactivity probe, 1 h; series mostly up to 53.8 µM. Summed up: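 MSTI probe at 4 uM final in 2% DMSO/PBS pH 7.4; compounds, 1 h at room temperature in dark. Fluorescence Ex/Em 525/598 nm, normalised to Acetyl-MSTI and MSTI, fitted to 4-parameter Hill.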

For assay [9], the system named is Nanoluciferase (engineered Oplophorus gracilirostris luciferase). Nature of the assay: Primary Nanoluciferase (NLuc) qHTS assay for identification of artifact compounds. (AID 1845222). As to conditions: NLuc-conditioned medium, Nano-Glo luminescence, 5 min; series mostly up to 54.1 µM. The method in brief: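 Luminescence read-out of secreted NLuc in S16 cell conditioned medium (1:55); compounds tested with 15 min RT preincubation, then Nano-Glo substrate 1:100, 5 min. % inhibition vs no-enzyme and DMSO controls, 4-parameter Hill fit.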

For assay [10], the target named is Rap guanine nucleotide exchange factor 3 (Homo sapiens) (UniProt O95398). The experiment in a line: Counterscreen qHTS for agonist of cAMP-regulated guanine nucleotide exchange factor 3 (EPAC1) (AID 1645889). Further: % of control where 0% means no effect; nearly all actives have a fitted effect of over 40% in size. As to conditions: EPAC1 Rap1B-BODIPY-GDP exchange, fluorescence; series mostly up to 154 µM. Summed up: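 Measured: fluorescence of BODIPY-GDP bound to Rap1B, which falls as exchange proceeds. Conditions include 50 uM competing GDP, 5 and 30 min reads, and a later cAMP challenge for antagonist detection.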
On the technique in general: The purpose of a counterscreen is to sort out artefacts and off-target activity.

Assay [11] is described as follows: Primary redox qHTS assay for identification of artifact compounds. (AID 1845223).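 Further: 0% = DMSO and 100% = reference compound.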 As to conditions: Amplex Red/HRP redox cycling with DTT, fluorescence; series mostly up to 53.8 µM. Summed up: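 Redox-cycling detection via DTT (250 uM final) oxidation coupled to Amplex Red (25 uM)/HRP (250 mU/mL) in HBSS. 15 min preincubation plus 30 min after DTT, room temperature. Ex/Em 525/598 nm; 4-parameter Hill fit against DMSO and 10 uM DA3003.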

SMILES strings stand for the structures. Inconclusive results are not listed. Calls of active or inactive are those of the source. Unless noted, the call rests on the fitted dose curve; in most records, active means well fitted curve in the direction sought with a large enough effect; inconclusive means small, poorly fitted or top-dose-only effect, or another doubt; inactive means no such curve, though single readings can be large; an effect the other way counts as inactive or inconclusive.

Sequence of Phospholipid hydroperoxide glutathione peroxidase GPX4 (Homo sapiens) (P36969 whole entry, looked up): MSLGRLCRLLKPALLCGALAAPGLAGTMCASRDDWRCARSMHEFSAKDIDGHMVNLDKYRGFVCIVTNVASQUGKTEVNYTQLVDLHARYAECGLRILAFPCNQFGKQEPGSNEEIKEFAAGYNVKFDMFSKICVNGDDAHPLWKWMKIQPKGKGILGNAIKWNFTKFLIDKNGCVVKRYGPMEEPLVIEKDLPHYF
Sequence of Nicotinamide N-methyltransferase (Homo sapiens) (P40261 whole entry, looked up): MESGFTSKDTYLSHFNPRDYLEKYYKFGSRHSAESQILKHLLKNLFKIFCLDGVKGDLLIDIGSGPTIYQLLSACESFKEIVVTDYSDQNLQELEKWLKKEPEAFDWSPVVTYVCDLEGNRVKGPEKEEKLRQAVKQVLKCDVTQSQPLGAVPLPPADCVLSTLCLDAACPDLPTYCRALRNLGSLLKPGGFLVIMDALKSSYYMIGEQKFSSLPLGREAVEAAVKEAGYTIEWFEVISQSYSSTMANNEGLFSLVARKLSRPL
Sequence of Catechol O-methyltransferase (Homo sapiens) (P21964 whole entry, looked up): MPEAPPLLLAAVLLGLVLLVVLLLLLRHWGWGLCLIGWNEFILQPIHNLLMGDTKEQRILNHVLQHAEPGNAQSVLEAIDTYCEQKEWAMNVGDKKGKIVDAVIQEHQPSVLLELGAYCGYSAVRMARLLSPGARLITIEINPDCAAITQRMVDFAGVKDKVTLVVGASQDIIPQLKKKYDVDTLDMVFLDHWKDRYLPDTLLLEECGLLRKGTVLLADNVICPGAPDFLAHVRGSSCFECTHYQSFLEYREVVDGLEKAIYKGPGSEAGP
Sequence of Glutathione peroxidase 1 (Homo sapiens) (P07203 whole entry, looked up): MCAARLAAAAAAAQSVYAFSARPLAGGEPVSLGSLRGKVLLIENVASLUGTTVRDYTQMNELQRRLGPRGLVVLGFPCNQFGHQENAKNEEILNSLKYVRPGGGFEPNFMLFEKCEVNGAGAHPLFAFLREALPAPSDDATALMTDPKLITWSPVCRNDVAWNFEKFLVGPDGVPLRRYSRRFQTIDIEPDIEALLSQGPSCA
Sequence of Phenylethanolamine N-methyltransferase (Homo sapiens) (P11086 whole entry, looked up): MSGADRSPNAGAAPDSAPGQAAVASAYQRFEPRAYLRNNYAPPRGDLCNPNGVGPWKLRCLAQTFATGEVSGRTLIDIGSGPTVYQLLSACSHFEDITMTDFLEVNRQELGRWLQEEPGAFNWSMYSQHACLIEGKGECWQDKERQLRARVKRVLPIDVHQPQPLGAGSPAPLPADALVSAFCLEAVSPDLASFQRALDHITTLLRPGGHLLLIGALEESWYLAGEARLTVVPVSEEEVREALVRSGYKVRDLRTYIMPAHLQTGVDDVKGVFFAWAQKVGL

`CC(=O)OC/C(=C/C(=O)O)CC[C@@H]1C(C=O)=CC[C@@H]2C(C)(C)CCC[C@@]12C`: the activity is -75.1% in assay [1], -14% in assay [3] and -7.72% in assay [4]. Also, the activity change, negative = inhibition in assay [2] is -3.55%. Besides, the Potency result in assay [5], in assay [6], in assay [7], in assay [8] and in [9] was “inactive” throughout.
As to `C[C@]12CC[C@@H]3c4ccc(OS(=O)(=O)O)cc4CC[C@H]3[C@@H]1CCC2=O`, the outcome in [10] was “inactive”.
As for `NC(=O)c1ccccc1Nc1ccnc(Nc2cccc(O)c2)n1`, the results for the activity in [1], in [3] and in [4] were -4.04%, -41.1% and -7.27%, respectively. Further, in assay [2], the activity change, negative = inhibition stood at 1.25%. The Potency result in assay [5], in assay [6], in assay [7], in assay [8], in assay [9] and in assay [11] was “inactive” throughout.
`C=C1C(=O)O[C@@H]2C=C(COC(C)=O)CC/C=C(\CO)CC[C@@H]12`: the activity is -83.7% in assay [1], 2.08% in assay [3] and 0.0072% in assay [4]. Also, the activity change, negative = inhibition in assay [2] amounted to 2.22%. Further, the Potency entry in [5], in assay [6], in assay [7], in assay [8], in [9] and in assay [11] was “inactive” throughout.
On to `COc1c2c(c(C)c3c1C(=O)OC3)O[C@@]1(C)C[C@@H](OC(C)=O)[C@]34O[C@](OC)(CC[C@]3(C)[C@H]1C2)OC4(C)C`, for which the activity in assay [1] is -8.48%; in assay [3], -50.2%; in [4] it was -7.63%. Besides, the activity change, negative = inhibition in [2] is 2.06% [at 29.8 µM]. Besides, the Potency entry in assay [5], in [6], in assay [7], in assay [8], in assay [9] and in [11] was “inactive” throughout.
Regarding `CC(C)(C)c1ccc(C(=O)Nc2cc(Cl)c(Br)cc2C(=O)O)cc1`, the activity is -14% in [1], -40.5% in assay [3] and -22% in assay [4]. For the same compound, in [2], the activity change, negative = inhibition was -8.07%. Besides, the Potency entry in assay [5], in [6], in [8], in [9] and in assay [11] was “inactive” in each case. In addition, the Potency in [7] is 6.75 µM (active).
Take `CCC(=C(c1ccc(OCCN2CCCC2)cc1)c1ccc(OCCN2CCCC2)cc1)c1ccccc1`: the activity in assay [1] was -7.7%; in assay [3], -3.61%; in assay [4] it was -4.76%. The activity change, negative = inhibition in assay [2] is -5.33% [at 12.7 µM]. Further, the Potency entry in assay [5], in [6], in assay [7], in assay [8], in [9] and in assay [11] was “inactive” in each case.
In the case of `C=C1C(=O)OC2C1CCC1(C)C(O)CC=C(C)C21` (stereo not given), the activity in [1] was -60.3%; in assay [3], -3.54%; in assay [4], -2.19%. Also, the activity change, negative = inhibition in assay [2] was -6.03%. The Potency entry in assay [5], in assay [6], in assay [7], in [9] and in assay [11] was “inactive” throughout. For the same compound, the Potency in [8] was 11.9 µM (active).
For the compound `O=C(NCCCc1ccccc1)c1cccc(-c2cc(O)c3ncccc3c2)c1`, the activity in assay [1] was -82.7%; in assay [3] it was -28.1%; in assay [4] it was 4.23%. Besides, the activity change, negative = inhibition in [2] was -1.73%. Moreover, the Potency entry in assay [5], in assay [6], in assay [7], in [8], in assay [9] and in [11] was “inactive” throughout.
Take `COc1cc(/C=C2\CCCN([C@@H](C)c3ccc(F)cc3)C2=O)ccc1-n1cnc(C)c1`: the activity is -8.51% in assay [1], -25.5% in assay [3] and -13% in assay [4]. Further, in assay [2], the Potency is 2.41 µM (active). Besides, the Potency result in [5], in [6], in assay [7], in assay [8], in assay [9] and in assay [11] was “inactive” throughout.
As for `O=C(NCCCNc1nc(Nc2cccc(CN3CCOCC3)c2)ncc1C1CC1)C1CCC1`, the activity in assay [1] is -3.13%; in [3] it was -11.4%; in assay [4], -23.2%. The activity change, negative = inhibition in assay [2] came to 0%. In addition, the Potency result in assay [5], in assay [6], in assay [7], in assay [8], in assay [9] and in assay [11] was “inactive” throughout.
As to `CCCc1cc2c(N3CCN(C4=NCC(C)(C)S4)CC3)ncnc2s1`, the activity in assay [1] was -3.43%; in assay [3], -77.1%; in [4], -5.27%. The activity change, negative = inhibition in [2] was found to be 1.29%. Moreover, the Potency entry in [5], in assay [6], in assay [7], in [8], in assay [9] and in [11] was “inactive” each time.
Turning to `Clc1ccc(Cn2c(Cc3ccccc3)nc3ccccc32)cc1`, the results for the activity in assay [1], in assay [3] and in [4] were -6.59%, -51% and -7.3%, respectively. For the same compound, in assay [2], the activity change, negative = inhibition is -6.78%. For the same compound, the Potency entry in assay [5], in assay [6], in [7], in assay [8], in assay [9] and in [11] was “inactive” throughout.
On to `Cc1cc(C)cc(-c2cnc3cc(Cl)c(-c4cccc(O)c4)cc3c2OCCCN)c1`, for which the activity in [1] is -38.4%; in assay [3], -83.8%; in assay [4], -37.3%. Further, the Potency in assay [2] was 42.9 µM (active). The Potency result in [5], in assay [6], in [7], in [8], in assay [9] and in assay [11] was “inactive” each time.
For `COc1cc(/C=N\NC(=O)c2ccc3c(c2)OCO3)ccc1OCc1ccccc1`, the results for the activity in assay [1], in assay [3] and in assay [4] were -3.52%, -20.5% and -1.07%, respectively. In assay [2], the activity change, negative = inhibition stood at 1.69%. Moreover, the Potency result in [5], in assay [6], in assay [7], in [8], in assay [9] and in assay [11] was “inactive” throughout.
For `CCN(CC)C(=O)c1ccc(Nc2nc(OCC3CCCCC3)c3[nH]cnc3n2)cc1`, the figures for the activity in assay [1], in [3] and in assay [4] were -18.1%, -75.3% and -18.4%, respectively. For the same compound, in assay [2], the Potency is 30.4 µM (active). Further, the Potency entry in assay [5], in assay [6], in assay [7], in [8], in assay [9] and in [11] was “inactive” in each case.
Consider `Cc1nc(C#Cc2ccnc(Cl)c2)c(C)n1-c1ccc(F)cc1`, for which the activity is -47.3% in [1], -47.6% in assay [3] and -47.9% in [4]. Further, the Potency in assay [2] was 30.4 µM (active). The Potency result in assay [5], in assay [6], in assay [7], in assay [8], in assay [9] and in [11] was “inactive” throughout.
Turning to `CN(C)CCOC(C)(c1ccccc1)c1ccc(Cl)cc1` (stereo not given), the results for the activity in [1], in assay [3] and in assay [4] were -7.63%, -25.2% and -3.91%, respectively. Moreover, the activity change, negative = inhibition in assay [2] is -4.69%. The Potency entry in [5], in [6], in [7], in assay [8], in assay [9] and in assay [11] was “inactive” throughout.
Take `c1cc(NCCc2c[nH]c3ccccc23)cc(Nc2ccncc2)c1`: the results for the activity in [1], in assay [3] and in assay [4] were -7.79%, -26% and -13.2%, respectively. Besides, the Potency in assay [2] was 48.2 µM (active); in assay [8] it was 2.67 µM (active). Further, the Potency entry in assay [5], in assay [6], in assay [7], in assay [9] and in assay [11] was “inactive” throughout.
